Source: PubChem BioAssay (Tox21)
Inconclusive results are not listed. Activity calls are given as the source filed them. Unless noted, calls follow the shape of the dose curve; as a rule, active = well fitted curve in the direction sought with a large enough effect in the repeat runs; inconclusive = weak or mixed curves; inactive = no such curve, though single readings can be large; an effect the other way counts as inactive or inconclusive.

Key:
[1] = qHTS assay to identify small molecule antagonists of the estrogen related receptor (ERR) signaling pathway - cell viability counter screen (AID 1224818);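 also: viability measured after 17.5 h of compound exposure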
Method in brief: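 Quantitative high-throughput viability counter screen in ERR cells. Compounds (DMSO) incubated 17.5 h at 37 C; read-out was CellTiter-Fluor fluorescence.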

[2] = qHTS assay to identify small molecule antagonists of the estrogen related receptor (ERR) signaling pathway (AID 1224819; also: nearly all actives have a fitted effect of over 50% in size; also: potency is read from the fitted curve at half-maximal effect)
Method in brief: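 ERR reporter cell line (NTP) plated at 2,000 cells/well, settled 6 h at 37C/5% CO2, then exposed to LOPAC compounds for 18 h at 37C. One-Glo luciferase luminescence read after 30 min at room temperature.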

[3] = qHTS assay to identify small molecule agonists of the estrogen related receptor (ERR) signaling pathway (AID 1224820)
Method in brief: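 Luminescence readout (One-Glo, 30 min RT) from NTP-supplied ERR cell line exposed to compounds for 18 h at 37 C. Cells seeded 2,000 per well and pre-incubated 6 h before pin-tool compound transfer.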

[4] = test system: estrogen-related receptor alpha (ERRalpha) with PGC-1alpha coactivator, human; assay: qHTS assay to identify small molecule antagonists of the estrogen related receptor signaling pathway with the pleiotropic PPARgamma coactivator (PGC) (AID 1224821; calls by dose curve;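 also: lower luminescence signal means antagonism of PGC/ERR signalling; nearly all actives have a fitted effect of over 50% in size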)
Method in brief: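 PGC/ERR reporter cells; 6 h pre-incubation 37 C/5% CO2; pin-tool compound in DMSO, 18 h 37 C; One-Glo added, 30 min RT; luminescence read. qHTS antagonist mode.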

[5] = qHTS assay to identify small molecule antagonists of the estrogen related receptor signaling pathway with the pleiotropic PPARgamma coactivator (PGC) cell viability counter screen (AID 1224822)
Method in brief: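 Cytotoxicity in the PGC/ERR cell line is assessed with CellTiter-Fluor, read as fluorescence intensity 30 min after reagent addition, following 17.5 h compound treatment at 37 C.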

[6] = qHTS assay to identify small molecule agonists of the estrogen related receptor signaling pathway with the pleiotropic PPARgamma coactivator (PGC) (AID 1224823)
Method in brief: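 Luminescence readout (One-Glo, 30 min RT) from PGC/ERR cell line treated 18 h at 37 C with pin-tool-delivered DMSO compound solutions; cells plated 6 h before dosing. Quantitative HTS format.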

[7] = qHTS assay to identify small molecule antagonists of the estrogen related receptor (ERR) signaling pathway from Tox21 library - cell viability counter screen (AID 1224834); also: nearly all actives have a fitted effect of over 30% in size
Method in brief: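 Compounds in DMSO were pinned onto ERR cells that had been incubated for 6 h, and the plates were held at 37 C for 17.5 h. CellTiter-Fluor reagent was then added and fluorescence was measured after 30 min.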

[8] = qHTS assay to identify small molecule antagonists of the estrogen related receptor signaling pathway with the pleiotropic PPARgamma coactivator (PGC) from Tox21 10K library - cell viability counter screen (AID 1224840; active = well fitted cell-killing curve with a large enough effect in the repeat runs, not every such curve was filed as active; also: nearly all actives have a fitted effect of over 40% in size)
Method in brief: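 Cell viability is measured by CellTiter-Fluor fluorescence in PGC/ERR cells that receive compounds after a 6-hour attachment period and are then incubated 17.5 hours at 37 C.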

[9] = qHTS assay to identify small molecule antagonists of the estrogen related receptor signaling pathway with the pleiotropic PPARgamma coactivator (PGC) from Tox21 10K library (AID 1224841; call rule not given here; also: actives are mostly falling curves and most rising ones were filed inactive; nearly all actives have a fitted effect of over 50% in size)
Method in brief: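 Cells stably carrying the PGC/ERR reporter, seeded at 2,000 per well, received pin-transferred compounds 6 h post-plating. Exposure lasted 18 h at 37 C. Signal: One-Glo luminescence.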

[10] = qHTS assay to identify small molecule agonists of the estrogen related receptor signaling pathway with the pleiotropic PPARgamma coactivator (PGC) from Tox21 10K library (AID 1224842); also: nearly all actives have a fitted effect of over 15% in size
Method in brief: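 PGC/ERR reporter cell line, 2,000 cells per well, incubated 6 h at 37 C before 23 nL compound in DMSO was added. After 18 h at 37 C, One-Glo luminescence read following 30 min at room temperature.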

[11] = qHTS assay to identify small molecule antagonists of the estrogen related receptor (ERR) signaling pathway from Tox21 library (AID 1224848); also: nearly all actives have a fitted effect of over 50% in size
Method in brief: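 Compounds dissolved in DMSO are pin-transferred onto ERR reporter cells (2,000 per well) that have settled for 6 h at 37 C. Plates then incubate 18 h at 37 C before ONE-Glo luciferase reagent and a luminescence read 30 min later.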

[12] = qHTS assay to identify small molecule agonists of the estrogen related receptor (ERR) signaling pathway from Tox21 library (AID 1224849; calls by dose curve; also: nearly all actives have a fitted effect of over 15% in size); conditions: ERR reporter cell line, ONE-Glo luciferase, 18 h; at 92.4 µM (top of the series) unless noted
Method in brief: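 Quantitative HTS in agonist format: NTP ERR cell line, compounds transferred in DMSO after 6 h plating, 18 h incubation at 37 C, ONE-Glo luminescence endpoint.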

[13] = target: Acetylcholinesterase (Homo sapiens) (UniProt P22303); assay: Acetylcholinesterase (AChE) small molecule antagonists: colormetric cell-based qHTS assay (AID 1347395; calls by dose curve; also: nearly all actives have a fitted effect of over 30% in size)
Sequence of Acetylcholinesterase (Homo sapiens) (P22303 whole entry, looked up): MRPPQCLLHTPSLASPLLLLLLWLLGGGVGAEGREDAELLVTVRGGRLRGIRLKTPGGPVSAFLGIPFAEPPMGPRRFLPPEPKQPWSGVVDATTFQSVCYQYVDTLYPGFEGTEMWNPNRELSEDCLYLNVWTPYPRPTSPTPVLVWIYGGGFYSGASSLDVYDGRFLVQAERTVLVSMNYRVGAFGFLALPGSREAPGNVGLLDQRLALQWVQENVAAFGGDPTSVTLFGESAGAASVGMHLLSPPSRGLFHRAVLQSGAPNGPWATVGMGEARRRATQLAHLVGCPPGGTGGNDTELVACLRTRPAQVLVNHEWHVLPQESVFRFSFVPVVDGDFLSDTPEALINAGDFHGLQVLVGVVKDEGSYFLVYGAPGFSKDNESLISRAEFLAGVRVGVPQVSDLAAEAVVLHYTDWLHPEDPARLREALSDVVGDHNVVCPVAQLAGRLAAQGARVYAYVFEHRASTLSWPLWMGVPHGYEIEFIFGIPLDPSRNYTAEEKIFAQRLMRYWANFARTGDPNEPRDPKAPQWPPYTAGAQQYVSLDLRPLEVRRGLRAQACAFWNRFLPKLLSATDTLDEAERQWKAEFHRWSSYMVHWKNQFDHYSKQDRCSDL
Method in brief: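 Colorimetric read-out: DTNB detects thiocholine released when cellular AChE in SH-SY5Y cells hydrolyses acetylthiocholine. Cells attached overnight, received compound for 30 min at 37 C, then substrate mix for 90 min at 37 C.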

[14] = target: Acetylcholinesterase (Homo sapiens) (UniProt P22303); assay: Acetylcholinesterase (AChE) small molecule antagonists: enzyme-based qHTS assay (AID 1347397; calls by dose curve; also: nearly all actives have a fitted effect of over 55% in size); conditions: Potency: AChE enzyme activity inhibition; outcome: AChE enzyme activity inhibition
Method in brief: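 Colorimetric DTNB read-out of thiocholine released from acetylthiocholine by recombinant human AChE (50 mU/mL as dispensed). Compounds were preincubated 30 min at RT before substrate/DTNB addition, with a 10 min RT reaction.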

[15] = target: Acetylcholinesterase (Homo sapiens) (UniProt P22303); assay: Acetylcholinesterase (AChE) small molecule antagonists: fluorescence cell-based qHTS assay (AID 1347398; calls by dose curve; also: nearly all actives have a fitted effect of over 50% in size); conditions: Potency: AChE activity; outcome: AChE activity
Method in brief: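 SH-SY5Y, 2,000 cells/well, attached overnight; cmpd 30 min 37 C; acetylthiocholine/Thiolite Green cocktail 40 min RT; fluorescence Ex/Em 490/520 nm.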

[16] = target: Acetylcholinesterase (Homo sapiens) (UniProt P22303); assay: Acetylcholinesterase (AChE) small molecule antagonists: enzyme-based qHTS assay with human liver microsomes (AID 1347399; calls by dose curve; also: nearly all actives have a fitted effect of over 60% in size); conditions: Potency: qHTS inhibition; outcome: qHTS inhibition
Method in brief: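 Recombinant human AChE (50 mU/mL in the enzyme mix) and human liver microsomes (0.25 mg/mL final) were preincubated with compound and NADPH (0.25 mg/mL final) for 30 min at 37 C. Acetylthiocholine/DTNB was then added; thiocholine was read colorimetrically after 10 min at room temperature.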
% is scaled to controls: 0 for no effect and ±100 for the full control effect.

N[C@@H](Cn1oc(=O)[nH]c1=O)C(=O)O
inactive: Potency [1] | Potency [2] | Potency [3] | Potency [4] | Potency [5] | Potency [6]

NC(CP(=O)(O)O)C(=O)O (stereo unspecified)
inactive: Potency [1] | Potency [2] | Potency [3] | Potency [4] | Potency [5] | Potency [6]

Nc1ccc(CCN2CCN(c3cccc(C(F)(F)F)c3)CC2)cc1
inactive: Potency [1] | Potency [3] | Potency [4] | Potency [5] | Potency [6]
active: Potency [2] 13.9 µM

CN(N=O)c1ccc(O)c(O)c1
inactive: Potency [1] | Potency [2] | Potency [3] | Potency [4] | Potency [5] | Potency [6]

O=c1ccc2[nH]cc(C3=CCNCC3)c2[nH]1
inactive: Potency [1] | Potency [2] | Potency [3] | Potency [4] | Potency [5] | Potency [6]

NC(N)=NOCC[C@H](N)C(=O)O
inactive: Potency [1] | Potency [2] | Potency [3] | Potency [4] | Potency [5] | Potency [6]

O=C(O)[C@@H]1CCN1
inactive: Potency [1] | Potency [2] | Potency [3] | Potency [4] | Potency [5] | Potency [6]

NCCc1ccc(S(=O)(=O)F)cc1
inactive: Potency [1] | Potency [2] | Potency [3] | Potency [4] | Potency [5] | Potency [6]

NCc1cc(=O)[nH]o1
inactive: Potency [1] | Potency [2] | Potency [3] | Potency [4] | Potency [5] | Potency [6]

COc1ccc2c(c1O)-c1cccc3c1[C@@H](C2)N(C)CC3
inactive: Potency [1] | Potency [2] | Potency [3] | Potency [4] | Potency [5] | Potency [6]

NCC(O)c1cc(O)c(O)cc1F (stereo unspecified)
inactive: Potency [1] | Potency [2] | Potency [3] | Potency [4] | Potency [5] | Potency [6]

C[N+](C)(C)CC#CCOC(=O)Nc1cccc(Cl)c1
inactive: Potency [1] | Potency [2] | Potency [3] | Potency [4] | Potency [5] | Potency [6]

NC(N)=NOCCC(N)C(=O)O (stereo unspecified)
inactive: Potency [1] | Potency [2] | Potency [3] | Potency [4] | Potency [5] | Potency [6]

COC(=O)N1CCN(C(=O)Cc2ccc(Cl)c(Cl)c2)C(CN2CCCC2)C1 (stereo unspecified)
inactive: Potency [1] | Potency [2] | Potency [3] | Potency [4] | Potency [5] | Potency [6]

CC(C)Oc1cccnc1N(C)C1CCN(Cc2ccccc2)CC1
inactive: Potency [1] | Potency [2] | Potency [3] | Potency [4] | Potency [5] | Potency [6]

CN1CCC(c2c[nH]c3ccc(O)cc23)CC1
inactive: Potency [1] | Potency [2] | Potency [3] | Potency [4] | Potency [5] | Potency [6]

CC(C)CC(NP(=O)(O)O[C@@H]1O[C@@H](C)[C@H](O)[C@@H](O)[C@H]1O)C(=O)NC(Cc1c[nH]c2ccccc12)C(=O)O (stereo partly specified)
inactive: Potency [1] | Potency [2] | Potency [3] | Potency [4] | Potency [5] | Potency [6]

O=C(Cc1ccc(Cl)c(Cl)c1)N1CCCCC1CN1CCCC1 (stereo unspecified)
inactive: Potency [1] | Potency [2] | Potency [3] | Potency [4] | Potency [5] | Potency [6]

CCCN1CC[C@@H]2c3cc(O)ccc3CC[C@@H]21
inactive: Potency [1] | Potency [2] | Potency [3] | Potency [4] | Potency [5] | Potency [6]

C[N+](C)(C)CCOC(=O)CBr
inactive: Potency [1] | Potency [2] | Potency [3] | Potency [4] | Potency [5] | Potency [6]

CC1=NN=C(c2ccc(N)cc2)c2cc3c(cc2C1)OCO3
inactive: Potency [1] | Potency [2] | Potency [3] | Potency [4] | Potency [5] | Potency [6]

CS(=N)(=O)CC[C@H](N)C(=O)O (stereo partly specified)
inactive: Potency [1] | Potency [2] | Potency [3] | Potency [4] | Potency [5] | Potency [6]

CCCN1CCC[C@@H](c2cccc(O)c2)C1
inactive: Potency [1] | Potency [2] | Potency [3] | Potency [4] | Potency [5] | Potency [6]

NCCc1c[nH]c2ccc(O)cc12
inactive: Potency [1] | Potency [2] | Potency [3] | Potency [4] | Potency [5] | Potency [6]

CNCCc1c[nH]c2ccc(O)cc12
inactive: Potency [1] | Potency [2] | Potency [3] | Potency [4] | Potency [5] | Potency [6]

CN1C2CCC1CC(OC(c1ccccc1)c1ccccc1N)C2 (stereo unspecified)
inactive: Potency [1] | Potency [2] | Potency [3] | Potency [4] | Potency [5] | Potency [6]

C[C@H](Cc1ccc2c(c1)OC(C(=O)O)(C(=O)O)O2)NC[C@H](O)c1cccc(Cl)c1
inactive: Potency [1] | Potency [2] | Potency [3] | Potency [4] | Potency [5] | Potency [6]

C=CCN1C[C@@H](C)N([C@H](c2ccc(C(=O)N(CC)CC)cc2)c2cccc(OC)c2)C[C@@H]1C
inactive: Potency [1] | Potency [3] | Potency [4] | Potency [5] | Potency [6]
active: Potency [2] 26.6 µM

NCC(CP(=O)(O)O)c1ccc(Cl)cc1 (stereo unspecified)
inactive: Potency [1] | Potency [2] | Potency [3] | Potency [4] | Potency [5] | Potency [6]

Cc1[nH]c2ccc(O)cc2c1CCN
inactive: Potency [1] | Potency [2] | Potency [3] | Potency [4] | Potency [5] | Potency [6]

CC(N)C(=O)OC(C)(C)Cc1ccc(Cl)cc1 (stereo unspecified)
inactive: Potency [1] | Potency [2] | Potency [3] | Potency [4] | Potency [5] | Potency [6] | Potency [7] | Potency [8] | Potency [9] | Potency [10] | Potency [11] | activity change, positive = activation [12] 8.82% [at 42.5 µM] | Potency [13] | Potency [14] | Potency [15] | Potency [16]
